Bioassay records: PubChem BioAssay, several laboratories
This is a sample that favours compounds with a hit; in the whole collection about 27% have one here.
CYP2C9 act: CYP2C9 (human) activation; P11712; recombinant CYP2C9, luciferin-H conversion, luminescence; stronger effect = higher value; factor 1 = untreated enzyme, 0 = blocked; activation factor at 5 µM; actives 1.4% (n = 96,000); AID 1024;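 active = activation factor of 2 or more for CYP2C9 at a 5 µM dose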;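 also: 0 = sulfaphenazole-blocked wells and 1 = vehicle-only wells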
CYP2C19 inhib: inhibitors of human CYP2C19 | actives 21% (n = 96,000) | CYP2C19 Supersomes, luciferin-H EGE luminescence, 30 min | inhibition, % at 5 µM | AID 778;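 active = CYP2C19 inhibition above a set limit at 5 µM in the primary screen, cut at about 50% in these data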;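 also: plate controls were negative control wells for no effect and 2.5 mM tranylcypromine positive control for full effect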
Target sequence (P33261 whole entry, looked up): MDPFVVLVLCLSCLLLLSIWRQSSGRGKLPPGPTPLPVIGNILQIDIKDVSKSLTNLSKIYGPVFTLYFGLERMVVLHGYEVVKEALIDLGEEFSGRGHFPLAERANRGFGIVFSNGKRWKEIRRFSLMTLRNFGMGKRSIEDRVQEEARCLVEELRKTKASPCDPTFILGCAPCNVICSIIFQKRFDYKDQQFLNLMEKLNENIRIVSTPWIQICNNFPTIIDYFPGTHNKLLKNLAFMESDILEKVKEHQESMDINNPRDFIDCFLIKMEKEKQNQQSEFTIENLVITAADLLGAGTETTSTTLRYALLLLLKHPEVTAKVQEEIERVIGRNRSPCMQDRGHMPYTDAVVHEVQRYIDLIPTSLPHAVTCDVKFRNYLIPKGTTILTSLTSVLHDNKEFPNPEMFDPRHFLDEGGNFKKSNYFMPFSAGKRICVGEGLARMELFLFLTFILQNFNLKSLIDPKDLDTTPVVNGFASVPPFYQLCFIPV
Cav32 inh: inhibitors of human Cav3.2 T-type calcium channel. O95180. Cav3.2-expressing cells, Fluo-4 calcium fluorescence FDSS; stronger effect = lower value. actives 4% (n = 100,000). B-score at 10 µM;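 active = single-dose well whose peak fluorescence ratio is a statistical outlier from its plate by either plate-standardised score or position-corrected B-score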
CYP2C9 inhib: blocks human cytochrome P450 2C9; P11712; CYP2C9 Supersomes, luciferin-H conversion, luminescence; inhibition, % at 5 µM; actives 20% (n = 96,000); AID 777;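 active = blocking of liver enzyme CYP2C9 beyond about 50% at 5 µM, limit read from the data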
CYP2C19 activ: cytochrome P450 2C19 (human) activation; P33261; recombinant CYP2C19, luciferin-H EGE luminescence; stronger effect = higher value; 0 = fully inhibited enzyme, 1 = untreated enzyme; activation factor at 5 µM; 96,000 tested, under 10 active;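 active = activation factor of at least 2 at 5 µM in the primary screen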;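 also: 0 = wells with 2.5 mM tranylcypromine and 1 = vehicle-only wells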
* = called active by the depositor; . = no result shown.

SMILES | CYP2C9 act | CYP2C19 inhib | Cav32 inh | CYP2C9 inhib | CYP2C19 activ
COCCn1c(SCC(=O)Nc2sc(C)c(C)c2C#N)nnc1C(C)C | 0.1 | 80.1* | -0.153 | 92.0* | 0.2
CCS(=O)(=O)N1CCCC(C(=O)NC2CCC(C)CC2)C1 (stereo not given) | 1 | 26.7 | 0.0114 | 0.7 | 0.7
CC1CCCCN1C(=O)/C(=C\c1ccccc1)c1ccccc1 (stereo not given) | 0.2 | 49.0 | -2.66 | 83.6* | 0.5
CCN(CC)C(=O)c1sc(NC(=O)C(Sc2ccccc2)c2ccccc2)c(C(=O)OC(C)C)c1C (stereo not given) | 0.2 | 20.9 | -4.5* | 84.4* | 0.8
CCc1nnc(NS(=O)(=O)c2ccc(N3C(=O)C4CC=C(Cl)CC4C3=O)cc2)s1 (stereo not given) | 0.5 | 13.3 | 0.0414 | 50.2* | 0.9
COc1ccc(CNC(=S)Nc2cccc(C)c2C)cc1 | 1.1 | 49.4 | -0.445 | -14.3 | 0.5
COc1cccc(CN2CCN(C(=O)c3cccc4ccccc34)CC2)c1OC | 1.2 | 40.3 | -4.54* | -20.5 | 0.6
COc1ccccc1N(CC(=O)NCC1CCCO1)C(=O)CCC(=O)Nc1nccs1 (stereo not given) | . | . | 0.00782 | . | .
COc1cc(NC(=O)CN2CC(c3ccccc3)CC2=O)cc(OC)c1 (stereo not given) | . | . | -0.44 | . | .
CCn1cc(Br)c(C(=O)Nc2ccc(F)c(Cl)c2)n1 | 0.3 | 92.5* | -2.47 | 75.0* | 0.1
CCCC(c1nnnn1C1CCCCC1)N1CCN(c2ncccn2)CC1 (stereo not given) | 0.2 | 36.3 | 0.0019 | 81.3* | 0.6
C=CCn1c(N)c(C(=O)OC(C)CC)c2nc3ccccc3nc21 (stereo not given) | 0.2 | 56.1* | -1.56 | 82.8* | 0.4
O=C(CSc1nnc(-c2ccco2)n1Cc1ccccc1)NC(=O)NCc1ccccc1 | 0.7 | 61.9* | 0.475 | 29.5 | 0.4
Cn1c2ccccc2c2c(C(=O)N3CCN(c4ccccc4)CC3)cn(C3CCCC3)c(=O)c21 | 0.5 | 39.8 | -3.42 | 51.5* | 0.6
CCC(=O)Nc1ccc(NC(=O)CSc2nc3cc4c(cc3cc2C)CCC4)cc1 | 0.8 | -3.4 | -0.253 | 23.9 | 1
O=C(Nc1ccc(Cc2ccncc2)cc1)c1ccco1 | 0 | 96.3* | 0.176 | 98.3* | 0
Cn1c(=O)c2[nH]c(C3CCCC3)nc2n(C)c1=O | . | . | -2.29 | . | .
CC1=CC(C)(C)N2C(=O)C3(C(C#N)=C(N)OC4=C3C(=O)CC(C)(C)C4)c3cc(C)cc1c32 (stereo not given) | 0.7 | 16.2 | -0.18 | 31.1 | 0.8
CC(C)CNC(=O)c1ccccc1NC(=O)CN(c1ccc2c(c1)OCCO2)S(C)(=O)=O | 0.1 | 35.0 | 0.952 | 92.7* | 0.7
O=C(CN1CCN(CC(=O)Nc2ccccc2C(F)(F)F)CC1)Nc1ccccc1F | 0.9 | 84.8* | -0.0257 | 7.3 | 0.2
CNC(=O)Nc1ccccc1NC(=O)NC | 1.2 | -8.2 | 0.368 | -16.6 | 1.1
CC(C)CN(C(=O)COC(=O)C12CC3CC(CC(O)(C3)C1)C2)C1CCS(=O)(=O)C1 (stereo not given) | 1 | 5.0 | 0.79 | -1.1 | 0.9
Cc1cc(C)c(C(=O)CSc2nnc(-c3cccnc3)n2C)c(C)c1 | 1 | 4.3 | 0.00527 | 2.2 | 1
C=CCn1cc(C(=O)NCC2CCCO2)c(=O)c2cc(S(=O)(=O)N3CCCCCC3)ccc21 (stereo not given) | 0.5 | 6.6 | 0.361 | 54.9* | 0.9
Cc1cc(C)c(C#N)c(SCC(=O)Nc2nnc(-c3ccccc3)s2)n1 | 0.8 | 10.1 | -0.0207 | 18.5 | 0.9
SMILES | CYP2C9 act | CYP2C19 inhib | Cav32 inh | CYP2C9 inhib | CYP2C19 activ
COc1ccccc1N/C(=N/S(=O)(=O)c1ccc(Cl)cc1)c1ccccc1 | 0.5 | 73.3* | -1.82 | 45.8 | 0.3
CCCn1cc(SCC(=O)NCc2ccco2)c2ccccc21 | 1.8 | 51.5* | -0.773 | -79.2 | 0.5
COC(=O)c1ccc(CSc2nnc3n(Cc4ccccc4OC)c(=O)c4ccccc4n23)o1 | 0.3 | 71.8* | 0.665 | 74.0* | 0.3
Cc1ccc2cccc(NC(=O)c3ccc(Br)o3)c2n1 | 1.5 | -7.8 | 0.342 | -45.8 | 1.1
Nc1c(Cl)cc2c(c1Oc1ccccc1)C(=O)c1ccccc1C2=O | 0.9 | 5.5 | -1.34 | 11.4 | 0.9
O=C(Cc1ccc(F)cc1)Nc1c2c(nn1-c1cccc(Cl)c1)CS(=O)C2 (stereo not given) | 0.6 | 100.4* | 0.71 | 37.6 | 0
CCOC(=O)Cc1ccc(NC(=O)c2ccc(C(C)(C)C)cc2)cc1 | 1 | 39.8 | -8.09* | 1.1 | 0.6
Cc1ccccc1Cn1cnc2c(cnn2C(C)(C)C)c1=O | 0.7 | 67.5* | -2.62 | 26.7 | 0.3
COc1cc(C)c(CNc2ccc(OC)c(OC)c2)cc1C | 0.5 | 97.2* | 0.383 | 48.4 | 0
CCOC(=O)c1cc2c(=O)n3ccccc3nc2n(CCOC)c1=NC(=O)c1ccncc1 | 0.9 | 18.9 | . | 6.2 | 0.8
CCOC(=O)c1nn(-c2ccccc2)c(=O)c(C#N)c1C | 0.9 | 69.7* | -0.606 | 9.0 | 0.3
Cc1ncc(CC(=O)n2cc(C(=O)c3cc(F)ccc3O)cn2)s1 | 0.9 | -9.1 | -3.45* | 5.5 | 1.1
O=S(=O)(c1cccs1)N1CN(Cc2ccccc2)c2nc3ccccc3nc21 | 1 | -11.6 | -0.404 | 0.9 | 1.1
N#Cc1c(NCc2ccccc2)ccnc1NCc1cccnc1 | 0.4 | 98.6* | -0.0442 | 56.3* | 0
CNC(=O)NC1CCCc2ccccc21 (stereo not given) | 1 | 6.5 | 0.966 | 1.3 | 0.9
O=C(OCc1nnc(-c2ccccc2)o1)c1ccc2c(c1)OCO2 | 0.2 | 65.4* | -0.618 | 81.2* | 0.3
CCOC(=O)C1=C(C)Nc2nc(SCC)[nH]c(=O)c2C1c1ccncc1 (stereo not given) | 0.4 | 83.8* | . | 63.5* | 0.2
CCCCCC(=O)NC(NC(=S)N1CCOCC1)C(Cl)(Cl)Cl (stereo not given) | . | . | 0.255 | . | .
O=C(NCc1cccs1)C1CC(=O)N(c2ccccc2)C1 (stereo not given) | 1.1 | 22.1 | -0.803 | -14.1 | 0.8
O=C1CC(c2ccc(F)cc2)Cc2nc(N3CCN(c4ccccc4)CC3)ncc21 (stereo not given) | 0.7 | 6.4 | 0.897 | 26.0 | 0.9
COc1ccc(OC)c(N(CC(=O)Nc2cccnc2)S(C)(=O)=O)c1 | 0.7 | 55.7* | 0.373 | 32.6 | 0.4
CCOCCCNC(=S)N1C2CCC1CC(NC(=O)NC13CC4CC(CC(C4)C1)C3)C2 (stereo not given) | 0.9 | 7.3 | 0.799 | 6.2 | 0.9
N#Cc1cc(N)ccc1Sc1ccccc1 | 2* | 46.1 | -0.512 | -104.5 | 0.5
CC(C)Cc1nnc(NC(=O)CSc2nc(=O)cc(N)n2-c2ccccc2)s1 | 0.9 | 3.1 | -0.645 | 11.6 | 1
CC(=O)Nc1cc(C(N)=O)c(Cl)cc1Cl | 1.2 | -11.7 | -1.24 | -15.9 | 1.1
Cc1ccc(C)c(Cn2nnc3c(=O)[nH]c(C4CCN(C(=O)c5cccs5)CC4)nc32)c1 | 0.1 | 51.0* | -4.13 | 87.6* | 0.5
COc1ccc2nc(NS(=O)(=O)c3ccc(NC(C)=O)cc3)sc2c1 | 0.7 | -12.1 | -0.127 | 29.8 | 1.1
COCC(C)OC(=O)c1c(N)n(CC(C)C)c2nc3ccccc3nc12 (stereo not given) | 0.5 | 16.8 | 0.0275 | 49.8 | 0.8
COC(=O)CSCC(=O)Nc1cc2c(cc1C(C)=O)OCO2 | 1 | 10.6 | -0.624 | 2.1 | 0.9
O=C(Cn1ccsc1=NC(=O)C(F)(F)F)c1ccccc1 | 0.6 | 56.8* | -0.117 | 35.1 | 0.4
